According to PubChem BioAssay (NCI):
About 83,000 compounds went through this panel and 20% of them were active in at least one assay; those are over-represented in the sample as a whole.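 Plates (96-well) were seeded with cells, treated with compound at one concentration, and incubated for 48 hours before percent growth was determined.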 Unmarked numbers belong to inactive results. Calls of active or inactive are those of the source. How the source made its calls: active means growth percent below 10; inactive means the rest.

Columns and labels:
Assay in all cases: NCI-60 one-dose screen, 48 h (100 = growth as untreated, 0 = no growth, -100 = all killed)
Conditions in all cases: 10 µM unless noted
[1] = test system: T-47D breast
[2] = test system: BT-549 breast
[3] = test system: MDA-MB-435 melanoma
[4] = test system: SW-620 colon
[5] = test system: MCF7 breast
[6] = test system: HCT-116 colon
[7] = test system: HCC-2998 colon
[8] = test system: KM12 colon

Structure (SMILES) | growth [1] | growth [2] | growth [3] | growth [4] | growth [5] | growth [6] | growth [7] | growth [8]
COc1cccc(-c2nc3sccn3c2-c2ccnc(NCCCNS(=O)(=O)c3ccc(F)cc3)n2)c1 | -8.19% (active) | 29.6% | 25.2% | 58.4% | 39.9% | 19.9% | 82.4% | 22.1%
Cc1cc2c(C(C)C)c(O)c(O)c(C=NCCCCC(=O)O)c2c(O)c1-c1c(C)cc2c(C(C)C)c(O)c(O)c(C=NCCCCC(=O)O)c2c1O | 53.9% | 41.6% | 61% | 37.1% | 32.8% | 33% | 40.2% | 25.6%
CCN1C(=O)N[C@H]2[C@@H]3NC(=O)c4ccc(Cl)n4[C@@H]3C[C@]21O | -7.84% (active) | -23.4% (active) | 0.981% (active) | 3.96% (active) | 1.38% (active) | 0.673% (active) | 2.42% (active) | 5.68% (active)
CCCCC(N)(C(=O)O)C1CCCC1 (configuration not stated) | 110% | 103% | 104% | 105% | 91.4% | 101% | 112% | 113%
N#CC1=C(N)OC2=C(C(=O)CCC2)C1c1ccco1 (configuration not stated) | 92.6% | 110% | 98.9% | 110% | 95.5% | 103% | 104% | 110%
COC(=O)C(CC(=O)c1ccc(-c2ccccc2)cc1)c1ccccc1 (configuration not stated) | 51.9% | 71.2% | 5.69% (active) | 26.9% | 16.2% | 23.5% | 96.5% | 55.6%
COc1cccc(NC(=O)c2sc3nc4c(cc3c2N)CCCC4)c1 | 41.5% | 66.7% | -40.2% (active) | 32.1% | 13.2% | 20.7% | 24.4% | 23.1%
COc1cc(C(=O)N2CCN(C(=O)c3ccco3)CC2)c(N)cc1OCc1ccccc1 | 97.1% | 105% | 113% | 105% | 93.1% | 93.3% | 125% | 103%
CC(=O)n1cc([C@H]2CC[C@H](c3cn(C(C)=O)c4ccccc34)c3c2[nH]c2ccccc32)c2ccccc21 | 50.8% | 95.2% | 93.1% | 90.3% | 63.7% | 63.9% | 87.3% | 64.4%
COc1cc(Cn2c(SCC(=O)Nc3ccc(Cl)cc3)nc3ccccc3c2=O)cc(OC)c1OC | 45.2% | 75.1% | 69.8% | 77.7% | 77.2% | 35.6% | 93.2% | 79.4%
CC(C)N(Cc1ccc(CN(C(=O)CCl)C(C)C)cc1)C(=O)CCl | -14.8% (active) | 18.6% | 27.2% | 2.78% (active) | 23.8% | -67.4% (active) | 93.8% | 41.1%
Nc1c(C(=O)Nc2cccc(C(F)(F)F)c2)sc2nc3c(cc12)C(O)CCC3 (configuration not stated) | 17% | 52.9% | -16.7% (active) | 33.1% | 10.2% | 35.2% | 78.8% | 18.1%
O=C(/C=C/CN1CCOCC1)Nc1cc2c(Nc3ccc(F)c(Cl)c3F)ncnc2cc1OCCOC(F)F | 1.51% (active) | 54.3% | 69.1% | 89.7% | 60.7% | 49.4% | 69.1% | 74.1%
C=CCn1c(C)nc2ccc(Nc3nc(Nc4ccc(F)cc4)nc4ccccc34)cc21 | 35% | 59.2% | 57.1% | 46.1% | 26.1% | 26.9% | 80.6% | 36.6%
Cc1cc2c(c(=O)o1)C(c1ccc(OC(=O)N3CCOCC3)cc1)C(C#N)=C(N)O2 (configuration not stated) | 102% | 104% | 105% | 108% | 98% | 104% | 99.4% | 105%
CC(C)CCN(CCCNc1c2c(nc3ccccc13)CCCC2)CCC(C)C | 98.8% | 91.3% | 89.3% | 79.9% | 69.9% | 63.7% | 69.7% | 105%
CC1CCN(C(=O)CSc2nc3sc4c(c3c(=O)[nH]2)CCCC4)CC1 | 102% | 95.2% | 95.6% | 108% | 109% | 112% | 120% | 120%
O=C(NCCc1c[nH]c2ccccc12)C1Cc2ccccc2CN1C(=O)c1ccco1 (configuration not stated) | 105% | 102% | 116% | 103% | 90.3% | 102% | 164% | 105%
O=S(=O)(NCCCNc1cc(-c2cn(-c3ccccc3)nc2-c2cccc(O)c2)ccn1)c1ccc(Br)cc1 | 12.5% | 7.68% (active) | 9.98% (active) | 10.7% | 7.31% (active) | 9.44% (active) | -62.4% (active) | 7.88% (active)
C=C1C(=O)O[C@H]2[C@H]1CC/C(COC(=O)NCCc1ccc(Br)cc1)=C\CC[C@@]1(C)O[C@@H]21 | -21% (active) | -9.87% (active) | 23.9% | -55.6% (active) | 4.4% (active) | -72.1% (active) | 71.1% | 55.4%
COc1ccc(Cn2c(SC)nc(=O)n(Cc3ccc(Cl)cc3)c2=O)cc1 | 81.8% | 97% | 111% | 103% | 92% | 93.9% | 103% | 97.5%
CN1C(=O)[C@H]2c3c1cccc3[C@@]13NC(=O)O[C@H]1[C@H](CCC3(C)C)C2(C)C | 87.8% | 102% | 102% | 114% | 99.7% | 103% | 106% | 103%
CCc1cccc(C)c1NC(=O)c1sc2nc3c(cc2c1N)C(=O)CCC3 | 24.4% | 46.8% | -27.5% (active) | 28.7% | 20.3% | 31.6% | 10.2% | 19%
COc1ncc(-c2ccc3ncnc(Nc4cccc(Cl)c4)c3c2)cc1NS(=O)(=O)CCN1CCOCC1 | -10.6% (active) | -4.07% (active) | 11.8% | 29.5% | 7.16% (active) | 29.7% | 18.9% | 26%
CC/C(=C(\c1ccc(O)cc1)c1ccc(OCCN(C)CCN(C)C(=O)CCC(=O)c2c(C)[nH]c(/C=C3\N=C(c4ccc[nH]4)C=C3OC)c2C)cc1)c1ccccc1 | 69.3% | 103% | 63.8% | 66.2% | 34.3% | 65.2% | 92.2% | 42.4%
O=C(/C=C/CN1CCOCC1)Nc1cc2c(Nc3cccc(Cl)c3F)ncnc2cc1OCCOC(F)F | 15.1% | 86% | 97.2% | 90.7% | 65.5% | 82.9% | 86.2% | 90.2%
COc1cccc2nc(Nc3ccc(NC(=O)c4ccc5ncccc5c4)cc3)ccc12 | 68% | 69.7% | 88.7% | 97.7% | 70.3% | 84.5% | 96.4% | 65.6%
CC(=O)OC[Si](C)(C)c1ccccc1 | 105% | 107% | 99.1% | 101% | 107% | 99.9% | 122% | 110%
O=C1NC(Cc2c[nH]c3ccccc23)C(=O)N1Cc1ccc(Cl)cc1 (configuration not stated) | 94.3% | 96.3% | 92.2% | 98.4% | 98% | 93.4% | 131% | 99.3%
